# tim10-1 inh: inhibits growth of tim10-1 mutant yeast. S. cerevisiae tim10-1 ts strain growth, BacTiter-Glo, 24 h. inhibition, % at 20 µM. 2.2% of 330,000 active;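 active = inhibition of at least 40%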;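 note: mutant grown at 25 °C; 0% = DMSO wells with yeast and 100% = wells holding no yeast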
# SKKanGAS inh: inhibitors of SKKanGAS S. pyogenes growth in kanamycin (SK-promoter or general growth effect); BacTiter-Glo, 6 h; inhibition, % at 7.5 µM; 1.3% of 300,000 active;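 active = mean replicate score, as percent of positive control median, at least 50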;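 note: strain carries kanamycin resistance gene driven by streptokinase promoter and grows in 40 µg/ml kanamycin; loss of luminescence reflects streptokinase promoter inhibition or plain growth inhibition; 0% = median of DMSO wells and 100% = positive control at its reference dose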
# PfHsp90 yeast 2: growth inhibition of yeast expressing Plasmodium Hsp90. S. cerevisiae expressing PfHsp90, BacTiter-Glo ATP, 48 h; yeast lacking PDR1 and PDR3 efflux regulators. inhibition, % at 9.4 µM. 0.32% of 310,000 active. AID 504621;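 active = every replicate shows inhibition above about 80%, whatever the replicate mean, limit read from the data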;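 note: 0% = DMSO neutral controls and 100% = 20 µM radicicol positive controls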
# tim23-1 inh: growth inhibitors of tim23-1 mutant yeast; S. cerevisiae tim23-1 growth, BacTiter-Glo luminescence, 24 h; inhibition, % at 20 µM; 1.3% of 330,000 active; AID 463212;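 active = growth inhibition of the mutant yeast at or above 50%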;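 note: temperature-sensitive mutant grown at 25 °C; plate controls were DMSO-treated mutant yeast for no effect and medium wells lacking yeast for full effect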
# Calb FLC: C. albicans growth modulation with fluconazole. C. albicans CaCi-2 (fluconazole-resistant clinical isolate) + fluconazole, Alamar Blue growth, 48 h. growth inhibition, % (no concentration beside the values). 0.57% of 300,000 active;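 active = growth inhibition above about 58% in most replicates, limit read from the data, passing the limit was not always enough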;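 note: all wells also contain fluconazole at 8 µg/ml as a sub-toxic cotreatment; 0% = median of DMSO wells and 100% = median of geldanamycin control wells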
# TIM10 inh: inhibits growth of TIM10 yeast strain; S. cerevisiae TIM10 strain growth, BacTiter-Glo luminescence, 24 h; inhibition, % at 10 µM; 1.4% of 330,000 active;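 active = inhibition of 40% or more at the single tested concentration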;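 note: wild-type TIM10 isogenic control strain grown at permissive 25 °C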
# tim10-1 confirm: tim10-1 yeast growth inhibition, confirmed; shares compounds with tim10-1 inh; S. cerevisiae tim10-1 ts strain growth, BacTiter-Glo, 24 h; inhibition, % at 20 µM; 56% of 7,400 active;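 active = inhibition of yeast growth at or above a set limit in either of two repeat tests at 20 µM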;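 note: tim10-1 mutant grown at permissive 25 °C to find synthetic lethal compounds; 0% = DMSO yeast wells and 100% = medium wells without yeast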
# TIM10 conf: TIM10 yeast growth inhibition, confirmed | shares compounds with TIM10 inh | S. cerevisiae tim10 strain growth, BacTiter-Glo luminescence, 24 h | inhibition, % at 10 µM | 63% of 4,600 active | AID 463215;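 active = inhibition of yeast growth at or above a set limit in either of two replicates at 10 µM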;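 note: this counterscreen used the strain with wild-type TIM10; 0% = yeast with DMSO and 100% = medium wells lacking yeast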
# tim23-1 conf: tim23-1 yeast growth inhibition, confirmed; shares compounds with tim23-1 inh; S. cerevisiae tim23-1 growth, BacTiter-Glo luminescence, 24 h; inhibition, % at 20 µM; 83% of 4,400 active;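 active = inhibition above about 39% in either of two replicate wells at 20 µM, limit read from the data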;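 note: temperature-sensitive tim23-1 mutant grown at 25 °C; 0% = DMSO wells with yeast and 100% = medium wells without yeast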
# An asterisk follows results filed as active; / = not tested or not shown. Hits are enriched below; roughly 4.7% of the tested compounds scored in any of these assays.
SMILES,tim10-1 inh,SKKanGAS inh,PfHsp90 yeast 2,tim23-1 inh,Calb FLC,TIM10 inh,tim10-1 confirm,TIM10 conf,tim23-1 conf
O=c1c2ccccc2cnn1-c1ccc2ccccc2c1,21,1,/,40,-48,9,/,/,/
Cc1cccc(/C(N)=N/OC(=O)c2ccc3c(c2)OCO3)c1,75*,-2,20,88*,-3,83*,66*,-6,85*
CS(=O)(=O)N(CC(=O)N1CCCCCC1)c1cccc(F)c1,3,-4,10,5,5,-3,/,/,/
N#Cc1cc(C(=O)c2cc(Cl)ccc2O)cn(-c2ccccc2)c1=O,38,-2,-16,42,0,24,/,/,/
O=C(N/N=C/c1ccsc1)c1cc2ccccc2o1,46*,1,-8,56*,-24,55*,-4,48*,67*
O=C1C=C(c2cnc3ccccc3c2)C[C@@H](c2ccc3c(c2)OCO3)C1,18,/,-70,32,/,17,/,/,/
COc1cccc(-c2nc(NCc3ccccc3)c3ccccc3n2)c1O,22,-1,-33,4,0,-12,/,/,/
Cc1cccc(N2CCN(S(=O)(=O)c3ccc4c(c3)NC(=O)C(C)S4)CC2)c1C (stereo not drawn),50*,20,-52,55*,-17,10,21,/,34
CC1(C)CC(=O)C2=C(C1)NC1=C(C(=O)c3ccccc31)C2c1ccc(Cl)cc1 (stereo not drawn),50*,32,-36,52*,-3,40*,36*,22,46*
Cc1cccc(Cn2cc(/C=C/[N+](=O)[O-])c3ccccc32)c1,66*,31,/,67*,-5,67*,71*,82*,74*
CC(=O)/C(=C\N(C)C)Sc1ccc(Cl)cc1,-8,1,-25,-2,-1,-4,/,/,/
FC(F)(F)c1ccc(C2[C@H]3CN(Cc4ccc(-c5ccccc5)cc4)[C@H](c4ccccc4)C34CC2(c2cccnc2)C4)cc1 (stereo partly drawn),11,8,/,21,-5,11,/,/,/
COc1ccc(-c2nnc(SCC(=O)Oc3ccc(C)cc3)o2)cc1,91*,3,105*,53*,8,89*,84*,91*,58*
O=C(/C=C/c1ccccc1[N+](=O)[O-])c1ccccc1Br,63*,3,104*,80*,5,64*,73*,70*,79*
Cc1ccccc1OCCC(=O)OCC(=O)Nc1c(F)cccc1F,10,0,/,25,2,6,/,/,/
O=c1oc2ccccc2nc1/C=C(O)/C=C/c1ccc(F)cc1,41*,2,38,64*,4,56*,59*,58*,-13
CCCCn1c(N)c(N(CCOC)C(=O)Cn2c(=O)oc3ccccc32)c(=O)[nH]c1=O,-17,1,/,-7,4,3,/,/,/
Cc1ccc(OCc2cc(C(=O)N3CCC(Oc4cccnc4)CC3)no2)cc1C,36,-15,14,28,12,30,/,/,/
O=C(c1cc(-c2ccc(O)cc2)on1)N1CCN(c2ccc(F)cc2)CC1,49*,-2,-11,52*,1,41*,26,41*,46*
COc1ccccc1-[n+]1c(C)cc(/C=C2\Sc3ccccc3N2C)cc1C,57*,45,-26,70*,-9,75*,77*,60*,72*
CCOC(=O)C1CCN(S(=O)(=O)c2ccc3c(c2)N(C(C)=O)CC(C)S3)CC1 (stereo not drawn),30,-4,5,19,12,-3,/,/,/
O=C(NCCOC(=O)c1ccccc1)c1ccccc1,-14,/,-2,11,/,-3,/,/,/
CCOc1ccc2ccc(OCC)c(/C=N/n3cnnc3)c2c1,10,-14,4,37,-3,17,/,/,/

# Screening results from PubChem BioAssay.
